# The entries come from a sample that favours hits as a whole.
# Anaer choline gr: growth inhibitors of anaerobic choline-fed gram-negatives, minimal medium, absorbance; AID 1963822, 2024; calls only; Gram-negative bacterium anaerobic choline minimal medium; active compounds read low; actives 0.2% (n = 55,000); call rule not given here
# Numbers without * were called inactive; i = inactive; + = active, no number; ! = repeats disagree.
SMILES,Anaer choline gr
Cc1ccc(C(=O)Nc2nc3c(s2)CN(C)CC3)cc1,i
O=c1c2cn[nH]c2nc(SCc2nc(-c3ccc(Br)cc3)no2)n1-c1ccccc1,i
CN1CCCN(c2ncnc3c2CCC3)CC1,i
CCOc1ccc2c(c1)cc(C(=O)N1CCc3ccccc31)n2C,i
Cc1ccc(-c2noc(-c3cc(N4CCCC4)nc4ccccc34)n2)cc1,i
CCCCC[C@H](O)CC[C@H]1[C@H](O)CC(=O)[C@@H]1CCCCCCC(=O)O,+!
O=C(NCc1ccc(-c2nc3ncccc3o2)cc1)C1(c2ccccc2)CCCC1,i
CC(C)CCNC(=O)CSc1nc(-c2ccccc2)no1,i
CCC(=O)N1CCCC1C(=O)N1CCCN(C)CC1 (configuration not stated),+
Cn1c(=O)c2c(-c3cccc(Br)c3)n(CC3CCCO3)cc2n(C)c1=O (configuration not stated),i
O=C(Nc1cnn(-c2ncc(N3CCSCC3)cn2)c1)C1CCOC1 (configuration not stated),i
Cc1ccc(Cl)cc1NS(=O)(=O)c1cc(-c2nc(C(C)(C)C)cs2)cs1,i
Cc1cccc(NC(c2ccsc2)c2c(NC(=O)c3ccccc3)sc3c2CCCC3)n1 (configuration not stated),i
NC(N)=N/N=C/c1c(Cl)cccc1Cl,+!
c1ccc(SCc2nnc3sc(-c4cccnc4)nn23)cc1,+
CCc1ccc(NCc2cc3ccc(OC)cc3n(CC(=O)Nc3ccc4c(c3)OCO4)c2=O)cc1,+
Cc1onc(-c2ccc(Br)cc2)c1C(=O)N1CCC(C)CC1,i
CN1CCCN(c2ccc(NC(=O)c3ccccc3Cl)c(C(=O)O)c2)CC1,i
COc1ccc(CNC(=O)C2(C)Cn3nc(C)cc3C(=O)N2c2ccc(OC)cc2)cc1 (configuration not stated),i
CCOC(=O)c1[nH]c(C)c(S(=O)(=O)Nc2ccc(C)cn2)c1C,i
Cc1[nH]c(C)c(S(=O)(=O)N2CCC(C(=O)Nc3ccc(F)cc3)CC2)c1C(=O)N1CCCC1,+
COc1ccc(-c2csc(-c3nc(-c4ccc(OC)c(F)c4)cs3)n2)cc1F,i
CC(C)CCNC(=O)C1(c2ccc(NS(C)(=O)=O)cc2)CCC1,i
COc1ccccc1C1C2=C(CC(c3ccc(O)cc3)CC2=O)Nc2onc(C)c21 (configuration not stated),i
O=C(NCc1c(-c2ccccc2)nc2n1CCS2)c1cccc(Br)c1,i
O=C(NCCN1CCOCC1)c1nc(-c2ccc(S(=O)(=O)N3CCCCC3)cc2)no1,i

# Screening data (PubChem)
